Screening data (PubChem BioAssay)
Rows were chosen to be rich in hits. Some 6.5% of all compounds tested hit in one or more screens of this group.
Spn PMK inh: S. pneumoniae PMK inhibition; inhibition, % at 10 µM; purified PMK, PK/LDH-coupled NADH absorbance 340 nm; AID 539; hit rate 0.49% among 65,000;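 active means top-ranked compounds by inhibition in the single 10 µM screen, taking a fixed number of the strongest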;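 further: 0% = full reaction with DMSO carrier and 100% = background rate without enzyme reaction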
Abs 340nm: absorbance at 340 nm. compound absorbance at 340 nm, fold over control. fold change at 10 µM. 65,000 tested, under 10 active. AID 708;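 active means at 10 µM dose, initial 340 nm absorbance at least 2 fold that of control wells; inactive means change under 2 fold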;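 further: initial absorbance extrapolated from kinetic A340 decline of NADH oxidation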
Fluor 339 460: intrinsic fluorescence of library compounds, ex339/em460 – biochemical, MLSMR library, data from DPM-DC assay, artefact control, profiling panel; compound autofluorescence, ex339/em460 nm, NADH buffer; active compounds read high; 1 = no-compound wells, NADH background; fluorescence fold increase at 10 µM; hit rate 5.5% among 65,000; AID 709;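 active means at 10 µM, mean starting fluorescence two-fold or more over control wells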;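 further: signal is the first read of a kinetic run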
Spn DPM-DC inh: blocks S. pneumoniae diphosphomevalonate decarboxylase; hit rate 0.49% among 65,000; calls only at 10 µM; AID 556; purified DPM-DC, PK/LDH coupled NADH fluorescence;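 active means the 320 compounds with the highest percent inhibition in the single-dose primary screen, excluding strongly autofluorescent ones, cut at about 32% in these data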;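 further: kinetic rate of NADH fluorescence loss reporting ADP formed by the decarboxylase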
MK inhibit: blocks S. pneumoniae mevalonate kinase | purified MK, PK/LDH-coupled NADH absorbance 340 nm | inhibition, % at 10 µM | hit rate 0.48% among 65,000;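 active means ranked among the strongest by inhibition in the single 10 µM screen, a fixed top-ranked set picked for dose follow-up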
NADH enzymes: inhibitors of enzymes used to reach an NAD/NADH endpoint | coupled PK/LDH NADH assays, four targets | hit rate 0.02% among 65,000 | IC50, µM (titrated, usually from 10 µM), for the others: at the highest dose inhibition;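 active means single-dose screening hits from any of four coupled enzyme assays that gave an IC50 when retested across doses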;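 further: the DPM-DC format reads NADH fluorescence rather than 340 nm absorbance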
Active calls of the source: *; i = inactive; . = not tested or not shown; + = active, no number.

SMILES | Spn PMK inh | Abs 340nm | Fluor 339 460 | Spn DPM-DC inh | MK inhibit | NADH enzymes
Cc1cc(NCCCN2CCOCC2)n2ncc(-c3ccccc3)c2n1 | 16 | 1.1 | 2.1* | i | 10 | 12%
CCC(C)NC(=O)c1c(N)n(/N=C/c2cccnc2)c2nc3ccccc3nc12 (stereo not drawn) | 5 | 1.1 | 3.1* | . | 0 | 3%
CC(=O)NCCn1c(SCC#N)nc2ccccc2c1=O | 11 | 1.1 | 0.98 | i | 2 | 4%
COc1ccccc1-c1nnc(NC(=O)c2ccc(S(=O)(=O)N(C)C)cc2)o1 | 14 | 1.1 | 1 | i | 8 | 10%
CCOc1cc(C2Nc3ccccc3C(=O)N2c2ccccc2)ccc1O (stereo not drawn) | 1 | 1.1 | 3.6* | . | 11 | 6%
CCS(=O)(=O)C(=C(Nc1ccc(OC)cc1)Nc1ccc(OC)cc1)S(=O)(=O)CC | 0 | 1 | 1 | i | 0 | 0%
O=C(c1cccn2c(=O)c3ccc(Cl)cc3nc12)N1CCN(Cc2ccc3c(c2)OCO3)CC1 | 22 | 1.1 | 4.9* | . | 7 | 15%
CCOc1ccccc1Oc1c(C)oc2cc(OC(=O)N3CCOCC3)ccc2c1=O | 7 | 1 | 1.1 | i | 4 | 4%
Cc1ccc(N=c2oc3cc(O)ccc3cc2C(N)=O)cc1 | 1 | 1.1 | 2.2* | i | 6 | 2%
CCN1C(=O)C2(/C(=C(\O)c3ccc4c(c3)OCCO4)C(=O)C(=O)N2CCCOC)c2ccccc21 (stereo not drawn) | 11 | 1.1 | 1.1 | i | 0 | 4%
Brc1ccccc1-c1nnc2sc(Cc3ccccc3)nn12 | 6 | 1 | 1.1 | i | 4 | 6%
Cc1ccc2nc(N3CCN(C(=O)c4cccs4)CC3)c(C#N)cc2c1 | 11 | 0.98 | 2.4* | i | 1 | 8%
COCCNC(=O)c1cc2c(-c3ccc(Cl)cc3)nn(C)c2s1 | 7 | 1.1 | 2.2* | . | 0 | 4%
c1ccc2c(c1)oc1c(NCCCn3ccnc3)ncnc12 | 4 | 1.1 | 1.1 | i | 2 | 2%
Cc1c(C(=O)NC2CC2)oc2ccc(S(=O)(=O)N3CCCCCC3)cc12 | 12 | 1 | 1 | + | 1 | 5%
Cc1c(O)c(CN2CCCC2)cc2c3c(c(=O)oc12)CCC3 | 13 | 1.1 | 3.7* | . | 9 | 11%
CCN(CC)c1ncccc1C(=O)NCc1cccs1 | 8 | 1 | 1.1 | i | 12 | 7%
N#Cc1nc(-c2ccc(OCc3ccccc3)cc2)oc1NCc1cccnc1 | 13 | 1 | 1.8 | i | 10 | 10%
COCCNC(=O)CN(c1cc(Cl)ccc1OC)S(C)(=O)=O | 15 | 1 | 1.1 | i | 3 | 6%
CCOc1cc2[nH]c(=O)n(CCCCC(=O)NCc3ccco3)c(=O)c2cc1OCC | 5 | 0.99 | 1.8 | i | 5 | 7%
Cc1ccccc1-n1nc2c(c1NC(=O)c1ccc(Br)o1)CSC2 | 18 | 0.98 | 1.1 | i | 2 | 7%
CC(c1ccccc1)C(CC(=O)O)C(=O)NC1CCCCC1 (stereo not drawn) | 27* | 1 | 1.1 | i | 8 | 12%
Cc1cc(NC(=O)c2cc3nc(C4CC4)cc(C(F)(F)F)n3n2)no1 | 2 | 1.1 | 1.3 | i | 2 | 1%
COc1ccccc1N1CCN(C2CCN(C(=O)c3cccs3)CC2)CC1 | 2 | 1 | 1 | i | 56* | 19%
CCOC(=O)CCc1c(C)c2ccc(OC(C)C(=O)OCC)c(C)c2oc1=O (stereo not drawn) | 3 | 1.1 | 3.8* | . | 1 | 2%
SMILES | Spn PMK inh | Abs 340nm | Fluor 339 460 | Spn DPM-DC inh | MK inhibit | NADH enzymes
CC1CCCN(c2ncnc3c2cnn3-c2ccccc2)C1 (stereo not drawn) | 10 | 1 | 0.92 | i | 4 | 6%
Cc1nc2sc(C(c3cccs3)N3CCN(Cc4ccccc4)CC3)c(O)n2n1 (stereo not drawn) | 7 | 1.1 | 1.1 | i | 0 | 2%
CN(Cc1c(O)ccc2c1oc(=O)c1ccccc12)C1CCCCC1 | 18 | 1.1 | 1.2 | i | 50* | 8.8µM*
C=CCn1c(=N)c(C(=O)NCCCOC)cc2c(=O)n3cccc(C)c3nc21 | 0 | 1.1 | 2.3* | . | 0 | 0%
CC(CN1CCN(C)CC1)OC(=O)c1ccccc1Cl (stereo not drawn) | 0 | 1 | 1.1 | i | 11 | 5%
CC1OC(Nc2cccc3ccccc23)C(O)C(O)C1O (stereo not drawn) | 2 | 1 | 2.1* | . | 13 | 8%
O=C(CCCCn1c(=O)c2ccccc2n(CC(=O)Nc2ccccc2)c1=O)NCc1ccco1 | 11 | 0.97 | 1.1 | i | 9 | 7%
Cc1ccc(C(=O)NC2CCCCCC2)o1 | 5 | 1 | 1.1 | i | 10 | 5%
CCCOc1cccc(C(=O)Nc2cc(NC(=O)c3ccco3)ccc2OC)c1 | 16 | 1 | 0.99 | i | 4 | 3%
Cc1c(Cc2ccccc2)c(=O)oc2c(CN(C)C)c(O)c(Cl)cc12 | 2 | 1.2 | 3.8* | . | 1 | 2%
Cc1noc(C)c1CSc1nc2ccccc2s1 | 16 | 1 | 1.1 | + | 5 | 7%
CCOc1cc2c(C)cc(=O)oc2cc1Cl | 14 | 1 | 1.8 | i | 3 | 8%
CCOc1cc(N2CCOCC2)c(OCC)cc1NS(=O)(=O)c1ccc(Cl)s1 | 11 | 1 | 1 | i | 0 | 5%
Cc1cc(C)n(C(=O)c2cc3sccc3[nH]2)n1 | 4 | 1.1 | 1.1 | i | 6 | 4%
COc1ccc2[nH]c(=O)c(CN(Cc3cccnc3)C(=O)Nc3ccccc3)cc2c1 | 13 | 1.1 | 2.5* | i | 4 | 12%
COc1ccc(CN2CCC(C(=O)N3CCN(c4ccccc4F)CC3)CC2)cc1OC | 0 | 1.1 | 1.1 | i | 52* | 17%
O=C(COc1ncnc2ccccc12)NCCC1=CCCCC1 | 0 | 1 | 1.1 | i | 0 | 0%
CCOC(=O)c1[nH]c2ccc(OC)cc2c1NC(=O)CN1CCSCC1 | 14 | 1.1 | 3.9* | . | 10 | 12%
CC(=O)c1sc(Nc2ccccn2)nc1C | 12 | 1.3 | 1.3 | i | 10 | 12%
COc1ccc2oc(=O)c(NC(=O)C3CCCCC3)cc2c1 | 14 | 1.1 | 4.2* | . | 1 | 8%
CC1(C)C(C=C(Cl)Cl)C1C(=O)N1CCN(c2ccccc2)CC1 (stereo not drawn) | 0 | 1.1 | 1.2 | + | 9 | 14%
COc1ccccc1N1CCN(Cc2ccc(OC)c(OC)c2OC)CC1 | 0 | 1.1 | 1.1 | i | 47* | 16%
CC1(C)Cc2c(C#N)c(N3CCOCC3)nc(Cc3ccccc3)c2CO1 | 6 | 1 | 2.3* | . | 3 | 5%
O=C(Nc1ccc(F)cc1)N1CCC(c2nc3c(nnn3Cc3cccc(Cl)c3)c(=O)[nH]2)CC1 | 9 | 1 | 0.97 | i | 49* | 22%
O=C(CCCC(=O)NCC1CCCO1)NCC1CCCO1 (stereo not drawn) | 3 | 1 | 1.1 | i | 6 | 9%
Nc1nc2c(s1)CCc1c-2cnn1-c1ccccc1 | 5 | 0.95 | 0.86 | + | 0 | 21µM*
